From PubChem BioAssay AID493122 (National Center for Advancing Translational Sciences (NCATS), 2011)
A number with no mark means an inactive call. How the calls were made is not given here.

Assay: Concentration response cycloheximide confirmation counterscreen for small molecule inhibitors of Shiga toxin
Conditions: protein synthesis reporter, cells; series mostly up to 76.6 µM; activity, positive = inhibition: at the top concentration

Row | Structure (SMILES) | activity, positive = inhibition
1 | CCOC(=O)C1(CCCc2ccccc2)CCN(C(=O)CCn2cncn2)CC1 | 5.11%
2 | O=C(Nc1ccccc1)c1ccc[nH]1 | 9.92%
3 | COc1ccccc1CNC(=O)c1csc2c1CCCC2 | 12.7%
4 | CN(C)S(=O)(=O)c1ccc(C(=O)OCC(=O)c2ccc3c(c2)NC(=O)CO3)cc1 | 1.3%
5 | CN(C(=O)c1ccc2c(=O)n3c(nc2c1)CCCCC3)c1ccccc1 | 17.6%
6 | O=C(NC1CCCC1)c1cc(Cl)ccc1[N+](=O)[O-] | 4.66%
7 | CC1CCC/C=C/C2CC(O)CC2C(O)/C=C/C(=O)O1 (stereo unspecified) | -4.12%
8 | COc1ccc(C(C)(C)C)cc1NC(=O)c1ccc2c(c1)SC1=NS(=O)(=O)CCN12 | -2.3%
9 | O=C(CC(c1ccccc1)c1cc(Cl)ccc1O)N1CCCC1 (stereo unspecified) | 1.48%
10 | CN(C)S(=O)(=O)c1ccc(C(=O)Nc2ccc(CN3CCCC3)cc2)cc1 | 1.52%
11 | CC(C)CNC(=O)c1noc2c1CCCC2 | 12.9%
12 | Cc1cc(C(=O)COC(=O)CNS(=O)(=O)c2ccc3ccccc3c2)c(C)n1-c1ccccc1 | 6.29%
13 | CCn1c2ccccc2c2cc(NC(=O)c3cccc([N+](=O)[O-])c3)ccc21 | 3.75%
14 | C=CCNC(=O)c1ccc(C)c(Br)c1 | 7.68%
15 | Cc1cccc(NC(=O)CCN2C(=O)c3ccccc3S2(=O)=O)c1C | 1.03%
16 | CC(=O)c1ccc(N2CCN(S(=O)(=O)c3ccc4c(c3)CC(C)N4C(C)=O)CC2)cc1 (stereo unspecified) | 8.89%
